Source: PubChem BioAssay (NCI)
Where “and” joins values, the source holds several entries; their conditions need not be identical. Equal values may be shown once. This is part of a sample that, as a whole, favours compounds with a hit. Of some 83,000 tested, about 20% had one in any assay.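 Activity criterion: percent growth below 10, measured after cells in 96-well plates were exposed to a single compound concentration for 48 hours.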 Calls of active or inactive are those of the source.

Tests used:
Test in all cases: NCI-60 one-dose screen, 48 h (100 = growth as untreated, 0 = no growth, -100 = all killed)
HCT-15 colon = conditions: 10 µM
HT29 colon = conditions: 10 µM
SNB-75 CNS = conditions: 10 µM
SNB-19 CNS = conditions: 10 µM
U251 CNS = conditions: 10 µM
PC-3 prostate = conditions: 10 µM
UACC-62 melanoma = conditions: 10 µM unless noted
LOX IMVI melanoma = conditions: 10 µM
SK-MEL-28 melanoma = conditions: 10 µM
SK-MEL-5 melanoma = conditions: 10 µM

Row | Structure (SMILES) | growth (HCT-15 colon) | growth (HT29 colon) | growth (SNB-75 CNS) | growth (SNB-19 CNS) | growth (U251 CNS) | growth (PC-3 prostate) | growth (UACC-62 melanoma) | growth (LOX IMVI melanoma) | growth (SK-MEL-28 melanoma) | growth (SK-MEL-5 melanoma)
1 | NC(Cc1ccccc1)c1ccccc1 (centres undefined) | 110% (inactive) and 97.8% (inactive) | 106% (inactive) and 95.1% (inactive) | 93.9% (inactive) and 84.8% (inactive) | 105% (inactive) and 99.7% (inactive) | 103% (inactive) and 102% (inactive) | 84.8% (inactive) and 90% (inactive) | 99.8% (inactive) and 91.6% (inactive) | 92.2% (inactive) and 97.5% (inactive) | 101% (inactive) and 110% (inactive) | 
2 | COc1ccc(/C=C\[N+](=O)[O-])cc1OC | 53.9% (inactive) and 17.4% (inactive) | 41.3% (inactive) and 24.7% (inactive) | 65.2% (inactive) | 82.5% (inactive) and 63.1% (inactive) | 56.2% (inactive) and 48.6% (inactive) | 68.9% (inactive) and 77.1% (inactive) | 74.1% (inactive) and 50% (inactive) | 2.99% (active) and -69.2% (active) | 50.4% (inactive) | 
3 | O=C(CBr)Nc1ccccc1 | 55.6% (inactive) | 103% (inactive) | 100% (inactive) | 94.9% (inactive) | 91.6% (inactive) | 95.2% (inactive) |  | 9.08% (active) | 113% (inactive) | 97.3% (inactive)
4 | O=C(CBr)Nc1ccc(Cl)cc1 | 17.6% (inactive) | 4.44% (active) | 102% (inactive) | 88.8% (inactive) | 86.8% (inactive) | 93.3% (inactive) |  | -57.4% (active) | 102% (inactive) | 
5 | COc1cc(/C=C/[N+](=O)[O-])cc(Br)c1OC | 7.99% (active) |  | 19.5% (inactive) | 49% (inactive) | -21.2% (active) | 31.1% (inactive) | -5.62% (active) | -100% (active) | -19.8% (active) | 
6 | C#CC1(O)CCC(C(C)(C)C)CC1 (centres undefined) | 91.6% (inactive) | 104% (inactive) | 113% (inactive) | 103% (inactive) | 106% (inactive) | 97.1% (inactive) |  | 110% (inactive) | 120% (inactive) | 
7 | O=[N+]([O-])c1ccc(Br)c([N+](=O)[O-])c1 | 36.6% (inactive) | 75.4% (inactive) |  | 101% (inactive) | 99.1% (inactive) | 91.8% (inactive) |  | 13.3% (inactive) | 101% (inactive) | 
8 | CN(C)CC1(N)C(=O)NC(=O)NC1=O | 102% (inactive) | 99.6% (inactive) | 89.7% (inactive) | 102% (inactive) | 96.3% (inactive) | 93.5% (inactive) |  | 104% (inactive) | 95.1% (inactive) | 
9 | COc1ccc2c(ccc3oc([N+](=O)[O-])cc32)c1 | 5.1% (active) | -8.59% (active) | -68.5% (active) | 5.8% (active) | -8.64% (active) | 9.56% (active) |  | -35.9% (active) | -39.6% (active) | 
10 | O=[N+]([O-])/C=C\c1ccc2c(c1)OCO2 | 78.4% (inactive) | 58.2% (inactive) |  | 102% (inactive) | 71.1% (inactive) | 83% (inactive) |  | 18.9% (inactive) |  | 
11 | NNc1ccccc1 | 82.3% (inactive) | 96.9% (inactive) | 93.2% (inactive) | 96.7% (inactive) | 103% (inactive) |  | 40.4% (inactive) | 65.3% (inactive) | 107% (inactive) | 87.9% (inactive)
12 | COC1CC2C=C(C)/C=C/C=C/C(=O)NC(c3ccccc3)C/C=C/CCC(O)CC(=O)C2=C1O (centres undefined) | -85.2% (active) | -83.7% (active) | -89.9% (active) | -27.1% (active) |  | -91.1% (active) | -89.3% (active) | -91.6% (active) | -80.9% (active) | 
13 | COc1ccc(/C=C(\C)[N+](=O)[O-])cc1OC | 0.0541% (active) | -67% (active) | 56.5% (inactive) | 99.8% (inactive) |  | 51% (inactive) |  | -58.7% (active) | -67.2% (active) | 54.6% (inactive)
14 | CS(=N)(=O)CCC(N)C(=O)O (centres undefined) | 99.9% (inactive) | 113% (inactive) | 91% (inactive) | 102% (inactive) | 104% (inactive) | 89.8% (inactive) |  | 103% (inactive) | 128% (inactive) | 
15 | COc1ccccc1[As]=[As]c1ccccc1OC (centres undefined) | -87.2% (active) | -76.9% (active) | -91.8% (active) | -84.5% (active) | -83.3% (active) | -78.9% (active) |  | -97.3% (active) | -83% (active) | 
16 | Cc1cc(C(C)(C)c2ccc(O)c(C)c2)ccc1O | 93.9% (inactive) |  | 73.7% (inactive) | 100% (inactive) | 86.6% (inactive) | 123% (inactive) |  | 85.3% (inactive) | 100% (inactive) | 88% (inactive)
17 | COc1cc(/C=C(/C)[N+](=O)[O-])ccc1O | -48.3% (active) and 1.2% (active) | 3.02% (active) and -26.9% (active) | 74.3% (inactive) and 1.18% (active) | 81.5% (inactive) and 75.1% (inactive) | 25.4% (inactive) and 28% (inactive) | 60.7% (inactive) and 56.6% (inactive) |  | -25.7% (active) and -73.2% (active) | 33.1% (inactive) and -9.24% (active) | 
18 | Cc1ccc(NC(=O)CBr)cc1 | 96.6% (inactive) | 115% (inactive) | 97.1% (inactive) | 96.8% (inactive) |  | 96.4% (inactive) | 86.8% (inactive) | 49.8% (inactive) | 102% (inactive) | 96.4% (inactive)
19 | C[CH2][Hg][S]c1ccccc1C(=O)O | -84.7% (active) | -59% (active) | -43.7% (active) | 50.6% (inactive) | -6.81% (active) | 55.8% (inactive) |  | -54.9% (active) | -87.5% (active) | 
20 | [Cl][Hg][c]1ccc(Cl)s1 | -59.5% (active) | 25.2% (inactive) | 58.1% (inactive) | 75.5% (inactive) | 14.9% (inactive) | 64.1% (inactive) |  | -70.9% (active) | -85.4% (active) | 
21 | O=c1[nH]c2ccccc2n1C1CCN(CCCC(c2ccc(F)cc2)c2ccc(F)cc2)CC1 | 37.7% (inactive) and -3.08% (active) | 9.69% (active) and -2.65% (active) | 77.1% (inactive) and 106% (inactive) | 77.9% (inactive) and 68.2% (inactive) | -1.25% (active) and 17.5% (inactive) | -21.4% (active) and 21.3% (inactive) |  | 15.6% (inactive) and -22.7% (active) | 82.2% (inactive) and -53.2% (active) | 
22 | COc1cc2c3cc1Oc1c(OC)c(OC)cc4c1C(Cc1ccc(cc1)Oc1cc(ccc1O)CC3N(C)CC2)N(C)CC4 (centres undefined) |  |  |  |  |  |  | -16.8% [100 µM] (active) and -81.7% [100 µM] (active) |  |  | 
23 | CC/C(=C/c1ccc(OC)cc1)[N+](=O)[O-] | -35.4% (active) | 3.04% (active) | 53.9% (inactive) | 30.1% (inactive) | 22.5% (inactive) | 59.2% (inactive) |  | -92.5% (active) | -52.4% (active) | 
24 | O=[N+]([O-])c1ccc(N(CCO)CCO)c2c1no[n+]2[O-] |  | -78.6% (active) | -39.3% (active) | -17.9% (active) | -69.2% (active) | -5.95% (active) | -41.6% (active) | -26.5% (active) | -8.85% (active) | -73.9% (active)
25 | COc1cc(/C=C/[N+](=O)[O-])cc(OC)c1OC | -9.12% (active) | -27.1% (active) | 18.9% (inactive) | 56.5% (inactive) | 18.4% (inactive) | 6.51% (active) |  | -71.7% (active) | -7.3% (active) | 
26 | CC(C)c1cc([N+](=O)[O-])cc([N+](=O)[O-])c1O | 108% (inactive) | 103% (inactive) |  | 107% (inactive) | 103% (inactive) | 81.4% (inactive) | 98.1% (inactive) | 93.7% (inactive) | 102% (inactive) | 98.4% (inactive)
27 | CCOC(=O)c1[nH]cnc1/N=N/N(C)N |  |  |  |  |  |  | 75.8% [100 µM] (inactive) and -1.61% [100 µM] (active) |  |  | 
28 | COC12c3c(C)cc(O)c4c(=O)occ(c34)C(=O)C1C13COC(=O)c4c(O)cc(C)c(c41)C(=O)C2C3OC(C)=O (centres undefined) | 100% (inactive) | 105% (inactive) | 89.6% (inactive) | 97.6% (inactive) | 102% (inactive) | 80.2% (inactive) |  | 104% (inactive) | 91.6% (inactive) | 
